Source: PubChem
mHTT-CaM PPI inh: inhibitors of human mutant huntingtin-calmodulin interaction; inhibition, % at 15 µM; 190,000 compounds, 3.6% hits; P42858; AlphaScreen His-mHTT/GST-CaM binding, luminescence;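 also: 0% = both proteins with DMSO and 100% = one protein alone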
Pf apPOL inh: Pf-apPOL DNA polymerase inhibition; Recombinant Pf-apPOL, molecular beacon fluorescence, 1.5 h; inhibition, % at 10 µM; 210,000 compounds, 0.25% hits
* hit, by the source's call; / = no result given; ! = repeats disagree. Only a selection was taken, and hits are over-represented in it overall. Rule as the data show it: active = inhibition above about 50%; inactive = the rest.

SMILES	mHTT-CaM PPI inh	Pf apPOL inh
O=S(=O)(Nc1cccc(C(F)(F)F)c1)c1cccc2nsnc12	4	-4
CCc1ccc(O)c(N=Cc2cc(C)ccc2O)c1	27	0
CCc1ccc(NC(=O)c2cnc(N3CCN(c4ncccn4)CC3)c3ccccc23)cc1	-7	1
CCSc1nnc(NC(=O)CSc2nnc(-c3ccco3)c(-c3ccco3)n2)s1	81*	3
COc1ccccc1N/C=C(\C#N)c1nc(-c2cccc([N+](=O)[O-])c2)cs1	13	-1
CCOc1cc(/C=C2\C(=O)Nc3ccc(Br)cc32)cc(Cl)c1O	100*	0
CCS(=O)(=O)Nc1ccc(Oc2ccc(C)nn2)cc1	2	-6
CC(C)CCNC(=O)C1(C)CCc2ccccc2C(=O)N1CCc1c[nH]c2ccccc12 (stereo not drawn)	98*	-5
CC(C)(C)C(=O)NCCNc1ccc(Cl)cc1[N+](=O)[O-]	7	-2
c1ccc2oc(CCCCc3nc4ccccc4o3)nc2c1	-10	-13
COc1ccc(C(=O)N2CCC(C(=O)Nc3cc(OC)ccc3OC)CC2)cc1	4	3
O=C(CN1C(=O)CC(c2ccccc2)=Nc2cccnc21)Nc1ccccc1Cl	-12	65*
Cc1cc2n(c1)CCn1c(C)ccc1-2	93*	42
Cc1ccc2c(c1)-c1c(sn(-c3ccc(C)c(C)c3)c1=S)C(C)(C)N2Cc1ccccc1	12	/
COc1ccc(-c2nc(C(=O)NC3CC3)cs2)c(Cl)c1	2	94*
CCOCC(=O)N1CCC(O)(c2ccccc2)C(N2CCCC2)C1 (stereo not drawn)	8	3
Cc1cc(C)c2ccc(NN)nc2c1O	85*	-6
O=C(Nc1ccc(Nc2cc(-n3cccn3)ncn2)cc1)c1ccco1	100*	-31
CCCC(C(=O)O)N1C(=O)C(=CC=Cc2ccco2)SC1=S (stereo not drawn)	84*	92*
N#CCCc1cccc(NC(=O)c2cc3n(n2)C(C(F)(F)F)CC(c2ccc(Cl)cc2)N3)c1 (stereo not drawn)	74*	0
COc1cc(/C=C(\C#N)c2nc(-c3ccc(Br)cc3)cs2)ccc1O	3	-2
O=C1Nc2ccc(Br)cc2/C1=C/c1ccc(OC2CCCC2)cc1	46	-12
CN(CCNC(=O)CN1C(=O)/C(=C/c2ccccc2F)Sc2ccccc21)Cc1ccccc1	92*	-1
Cc1ccccc1CS(=O)(=O)CCC(=O)NCCN1CCOCC1	1	0
Cc1cccnc1NS(=O)(=O)c1ccc2[nH]c3c(c2c1)CCCC3	12	-6
SMILES	mHTT-CaM PPI inh	Pf apPOL inh
CN(C(=O)c1oc(=O)c2ccccc2c1-c1ccccc1)c1ccc(Br)cc1	23	-2
N#C/C(=C\c1ccco1)c1nc(-c2ccccc2)cs1	-10	-3
COc1ccc(N2C[C@H](Cc3ccccc3)[C@@H](CC(=O)Nc3ccccc3)C2=O)cc1	74*	0
COc1ccccc1NC(=O)N1CCN(c2ccccc2OC)CC1	-1	-30
CC1=C(C(=O)Nc2ccc(C)cc2C)C(c2ccccc2F)n2ncnc2N1 (stereo not drawn)	-4	1
CCCC(=O)Nc1cc(OC)cc(OC)c1	-2	-2
O=C(Nc1nccs1)c1ccc(NC(=O)c2ccccc2[N+](=O)[O-])cc1	13	-3
Cc1cc(O)c2c(c1)OC(=Cc1ccccc1F)C2=O	42	7
COc1cc(NC(=O)N2CCc3cn(C)c4cccc(c34)C2)cc(OC)c1	-2	-1
COC(=O)c1ccc(C(=O)NCC2CCS(=O)(=O)C2)cc1 (stereo not drawn)	-5	-7
N#C/C(=C\c1cn(Cc2ccc(Cl)cc2)c2ccccc12)c1nn(CCO)c(N)c1C#N	69*	-2
Cc1cc(Oc2ccc([N+](=O)[O-])cc2)nc(-n2nc(C)cc2C)n1	4	2
COc1ccc(C2CC(=O)C3=C(C2)Nc2ccccc2NC3c2cccc(C(F)(F)F)c2)cc1 (stereo not drawn)	17	8
Cc1c(Cl)cccc1Nc1nc(-c2ccccn2)cs1	100*	1
COC(=O)c1ccc(=O)oc1	-8	/
CCOc1ccccc1NC(=O)c1cc(Br)ccc1OC	-3	-8
Cc1ccc(-n2cc(-c3ccc(Cl)cc3)[nH]c2=O)cc1	26	-10
Cc1cccc(C(=O)N2CCN(c3ccc([N+](=O)[O-])c(-n4nc(C)cc4C)c3)CC2)c1	29	-11
O[C@H]1CN(Cc2cccs2)[C@@H](c2ccccc2)C[C@@H]1n1cc(C2CC2)nn1	18	-3
C(#Cc1ccccc1)CN1CCN(CC#Cc2ccccc2)CC1	16	-1
COc1cc(OC)c2c(-c3ccccc3)cc(=O)oc2c1C(CCN1CCCCC1)c1ccc(N(C)C)cc1 (stereo not drawn)	100*	-9
